# Experimental data taken from PubChem BioAssay (NCATS).
# Several values for one entry are separate records, joined by “and”; a condition that tells them apart may be missing. Equal entries are not always repeated. Records with an inconclusive call do not appear. Where a call stands in place of a potency, no number is given. Activity calls are given as the source filed them. The call rests on the fitted dose curve; in most records, active means well fitted cell-killing curve with a large enough effect; inconclusive means small, poorly fitted or top-dose-only effect; inactive means no such curve, though single readings can be large or run the other way.
# Assay: qHTS of pediatric cancer cell lines to identify multiple opportunities for drug repurposing: Primary screen for A673 cells (AID 1347092); further: nearly all actives have a fitted effect of over 45% in size
# Conditions: A673 Ewing sarcoma viability, CellTiter-Glo ATP luminescence, 48 h; series mostly up to 46 µM
# Procedure, shortened: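 A673 cells (500-1,000 cells/well in growth media) were pre-incubated 5 h at 37 degrees C, then exposed to compounds for 48 h. Viability was read as CellTiter-Glo luminescence; concentration-response curves came directly from the primary screen.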
# Potency means the concentration at half of the fitted maximal effect.
row,Structure (SMILES),Potency
1,C[C@@H]1CN(c2c(F)c(N)c3c(=O)c(C(=O)O)cn(C4CC4)c3c2F)C[C@H](C)N1,inactive
2,CC(=O)[C@H]1CC[C@H]2[C@@H]3CCC4=CC(=O)CC[C@]4(C)[C@H]3CC[C@]12C,1.18 µM (active)
3,C[C@@H]1C[C@H]2[C@@H]3CCC4=CC(=O)C=C[C@]4(C)[C@@]3(Cl)[C@@H](O)C[C@]2(C)[C@@]1(OC(=O)c1ccco1)C(=O)CCl,0.59 µM (active)
4,NC(=O)c1ccc2[nH]ccc2c1,inactive
5,CN1CCN(c2c(F)cc3c(=O)c(C(=O)O)cn4c3c2OCN4C)CC1,inactive
6,CCc1c2c(nc3ccc(OC(=O)N4CCC(N5CCCCC5)CC4)cc13)-c1cc3c(c(=O)n1C2)COC(=O)[C@]3(O)CC,1.06 µM (active) and 590 nM (active)
7,NCCCC(O)(P(=O)(O)O)P(=O)(O)O,inactive
8,NC(=O)c1cccc(N)c1,inactive
9,Cc1oc(=O)oc1CN1CCN(c2cc3c(cc2F)c(=O)c(C(=O)O)c2n3C(C)S2)CC1 (centres undefined),inactive
10,Nc1nc(=S)c2[nH]cnc2[nH]1,841 nM (active) and 743 nM (active)
11,CCOC(=O)c1ccc(C#Cc2ccc3c(c2)C(C)(C)CCS3)nc1,23.5 µM (active)
12,COc1nc(N)nc2c1ncn2[C@@H]1O[C@H](CO)[C@@H](O)[C@@H]1O,inactive
13,OC(Cn1cncn1)(Cn1cncn1)c1ccc(F)cc1F,inactive
14,CCN1CCCC1CNC(=O)c1cc(S(N)(=O)=O)ccc1OC (centres undefined),inactive
15,O=S(=O)(c1cccc2cnccc12)N1CCCNCC1,18.7 µM (active)
16,CCCCS(=N)(=O)CCC(N)C(=O)O (centres undefined),23.5 µM (active)
17,CCN(CC)CC#CCOC(=O)C(O)(c1ccccc1)C1CCCCC1 (centres undefined),inactive
18,O=P(O)(O)C(O)(Cc1cccnc1)P(=O)(O)O,inactive
19,COc1ccccc1OCC(O)COC(N)=O (centres undefined),inactive
20,CCN(C)C(=O)Oc1cccc([C@H](C)N(C)C)c1,inactive
21,CC(=O)[C@H]1CC[C@H]2[C@@H]3CC=C4C[C@@H](O)CC[C@]4(C)[C@H]3CC[C@]12C,inactive
22,CC(C)C[C@H](NC(=O)[C@H](CCc1ccccc1)NC(=O)CN1CCOCC1)C(=O)N[C@@H](Cc1ccccc1)C(=O)N[C@@H](CC(C)C)C(=O)[C@@]1(C)CO1,10.6 nM (active) and 18.7 nM (active)
23,O=C(O)c1cn(C2CC2)c2cc(N3CCNCC3)c(F)cc2c1=O,inactive
24,CNS(=O)(=O)Cc1ccc2[nH]cc(CCN(C)C)c2c1,inactive
25,Cn1c(=O)c2c(ncn2CC(O)CO)n(C)c1=O (centres undefined),inactive

# Assay: qHTS of pediatric cancer cell lines to identify multiple opportunities for drug repurposing: Primary screen for SK-N-MC cells (AID 1347093)
# Conditions: SK-N-MC viability, CellTiter-Glo luminescence, 48 h; series mostly up to 46 µM
# Procedure, shortened: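 Metabolically active cells were quantified by ATP-dependent luminescence (CellTiter-Glo, 15 min at room temperature) following 48 h treatment. Cells had been plated at 500-1,000 per well and settled for 5 h beforehand.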
row,Structure (SMILES),Potency
1,C[C@@H]1CN(c2c(F)c(N)c3c(=O)c(C(=O)O)cn(C4CC4)c3c2F)C[C@H](C)N1,inactive
2,CC(=O)[C@H]1CC[C@H]2[C@@H]3CCC4=CC(=O)CC[C@]4(C)[C@H]3CC[C@]12C,0.526 µM (active)
3,CC1CC2C3CCC4=CC(=O)C=C[C@]4(C)[C@@]3(F)[C@@H](O)C[C@]2(C)[C@@]1(O)C(=O)CO (some centres undefined),13.2 µM (active)
4,C[C@@H]1C[C@H]2[C@@H]3CCC4=CC(=O)C=C[C@]4(C)[C@@]3(Cl)[C@@H](O)C[C@]2(C)[C@@]1(OC(=O)c1ccco1)C(=O)CCl,2.96 µM (active)
5,Nc1nc(N)c2nc(CNc3ccc(C(=O)NC(CCC(=O)O)C(=O)O)cc3)cnc2n1 (centres undefined),0.0166 µM (active)
6,NC(=O)c1ccc2[nH]ccc2c1,inactive
7,CN1CCN(c2c(F)cc3c(=O)c(C(=O)O)cn4c3c2OCN4C)CC1,inactive
8,N[C@@H](Cc1ccc(O)c(O)c1)C(=O)O,18.7 µM (active)
9,CCc1c2c(nc3ccc(OC(=O)N4CCC(N5CCCCC5)CC4)cc13)-c1cc3c(c(=O)n1C2)COC(=O)[C@]3(O)CC,106 nM (active) and 105 nM (active)
10,NCCCC(O)(P(=O)(O)O)P(=O)(O)O,inactive
11,Cc1oc(=O)oc1CN1CCN(c2cc3c(cc2F)c(=O)c(C(=O)O)c2n3C(C)S2)CC1 (centres undefined),inactive
12,Nc1nc(=S)c2[nH]cnc2[nH]1,2.99 µM (active) and 1.66 µM (active)
13,CCOC(=O)c1ccc(C#Cc2ccc3c(c2)C(C)(C)CCS3)nc1,18.7 µM (active)
14,COc1nc(N)nc2c1ncn2[C@@H]1O[C@H](CO)[C@@H](O)[C@@H]1O,inactive
15,OC(Cn1cncn1)(Cn1cncn1)c1ccc(F)cc1F,inactive
16,CCN1CCCC1CNC(=O)c1cc(S(N)(=O)=O)ccc1OC (centres undefined),inactive
17,CCN(CC)CCn1c(=O)c(Cc2ccc(OC)cc2)nc2ccccc21,inactive
18,O=S(=O)(c1cccc2cnccc12)N1CCCNCC1,inactive
19,CCN(CC)CC#CCOC(=O)C(O)(c1ccccc1)C1CCCCC1 (centres undefined),inactive
20,O=P(O)(O)C(O)(Cc1cccnc1)P(=O)(O)O,inactive
21,COc1ccccc1OCC(O)COC(N)=O (centres undefined),inactive
22,CCN(C)C(=O)Oc1cccc([C@H](C)N(C)C)c1,inactive
23,CC(=O)[C@H]1CC[C@H]2[C@@H]3CC=C4C[C@@H](O)CC[C@]4(C)[C@H]3CC[C@]12C,inactive
24,CC(C)C[C@H](NC(=O)[C@H](CCc1ccccc1)NC(=O)CN1CCOCC1)C(=O)N[C@@H](Cc1ccccc1)C(=O)N[C@@H](CC(C)C)C(=O)[C@@]1(C)CO1,6 nM (active) and 5.9 nM (active)
25,COc1cc2nc(N3CCCN(C)CC3)nc(NC3CCN(Cc4ccccc4)CC3)c2cc1OC,6.62 µM (active)
26,O=C(O)c1cn(C2CC2)c2cc(N3CCNCC3)c(F)cc2c1=O,inactive
27,CNS(=O)(=O)Cc1ccc2[nH]cc(CCN(C)C)c2c1,inactive
28,Cn1c(=O)c2c(ncn2CC(O)CO)n(C)c1=O (centres undefined),inactive
29,CC(C)NCC(O)c1ccc(NS(C)(=O)=O)cc1 (centres undefined),10.5 µM (active)
